{"source": "PubChem BioAssay", "note": "Calls of active or inactive are those of the source.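 The calls were made as follows: active = inhibition at or above 50% relative to wild type and mutant plate controls; inactive = inhibition below 50%.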"}
{"assay": "inhibitors of Chlamydomonas gravitaxis, primary screen, whole organism, Chlamydomonas reinhardtii, WT vs cilia-less mutant, absorbance, 96-well (AID 463189);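 also: 0% = wild type cc124 cells in DMSO and 100% = ciliumless bld1 mutant cells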", "conditions": "OD600 absorbance, 2 days, at 10 µM, active compounds read high"}
{"smiles": "O=C(OCCN1CCOCC1)C1(c2ccccc2)CCCCC1", "inhibition": "2.35% (inactive)"}
{"smiles": "O=c1c(-c2ccc(O)cc2)coc2cc(O)cc(O)c12", "inhibition": "-5.08% (inactive)"}
{"smiles": "CC/C(=C(\\c1ccccc1)c1ccc(OCCN(C)C)cc1)c1ccccc1", "inhibition": "50.3% (active)"}
{"smiles": "COc1ccc2c(c1)c(CC(=O)O)c(C)n2C(=O)c1ccccc1", "inhibition": "2.3% (inactive)"}
{"smiles": "Nc1ncnc2c1nc(Br)n2C1OC2COP(=O)(O)O[C@@H]2C1O", "note": "(stereo not given in full)", "inhibition": "7.89% (inactive)"}
{"smiles": "CNCCC(Oc1ccccc1C)c1ccccc1", "note": "(stereo not given)", "inhibition": "10.9% (inactive)"}
{"smiles": "CC(=O)NCCc1ccc(O)c(O)c1", "inhibition": "5.98% (inactive)"}
{"smiles": "O=C1CCC(N2C(=O)c3ccccc3C2=O)C(=O)N1", "note": "(stereo not given)", "inhibition": "10.8% (inactive)"}
{"smiles": "CCCC(=O)NCCc1c2n(c3ccc(OC)cc13)CCCc1ccccc1-2", "inhibition": "5.19% (inactive)"}
{"smiles": "CCN(CC)CCCC(C)Nc1ccnc2cc(Cl)ccc12", "note": "(stereo not given)", "inhibition": "0.95% (inactive)"}
{"smiles": "COC(=O)C(N)Cc1ccc(Cl)cc1", "note": "(stereo not given)", "inhibition": "-0.698% (inactive)"}
{"smiles": "CC(C)NC[C@H](O)COc1cccc2ccccc12", "inhibition": "8.72% (inactive)"}
{"smiles": "CC(N)=NCCC[C@H](N)C(=O)O", "inhibition": "5.15% (inactive)"}
{"smiles": "CC(=O)[C@@]1(O)CC[C@H]2[C@@H]3CCC4=CC(=O)CC[C@]4(C)[C@H]3CC[C@@]21C", "inhibition": "-1.04% (inactive)"}
{"smiles": "COCC(=O)O[C@]1(CCN(C)CCCc2nc3ccccc3[nH]2)CCc2cc(F)ccc2[C@@H]1C(C)C", "inhibition": "11.6% (inactive)"}
{"smiles": "CC(=O)N[C@H](C(=O)O)C(C)(C)SN=O", "inhibition": "3.53% (inactive)"}
{"smiles": "CC(C)[C@@H]1NC(=O)[C@H](CCCCN)NC(=O)[C@@H](Cc2c[nH]c3ccccc23)NC(=O)[C@H](Cc2ccc(O)cc2)NC(=O)[C@H](C)N(C)C(=O)[C@H](Cc2ccccc2)NC1=O", "inhibition": "6.6% (inactive)"}
{"smiles": "N[C@H](C(=O)O)c1cc(O)cc(O)c1", "inhibition": "-2.67% (inactive)"}
{"smiles": "CCCNC(C)C(=O)Nc1ccccc1C", "note": "(stereo not given)", "inhibition": "6.52% (inactive)"}
{"smiles": "N[C@@H]1CONC1=O", "inhibition": "0.59% (inactive)"}
{"smiles": "Nc1ccc(CCNc2ncnc3c2ncn3C2OC(CO)C(O)C2O)cc1", "note": "(stereo not given)", "inhibition": "3.12% (inactive)"}
{"smiles": "NC(N)=N/N=C/c1c(Cl)cccc1Cl", "inhibition": "3.64% (inactive)"}
{"smiles": "CC(C)NCC(O)c1cc(O)cc(O)c1", "note": "(stereo not given)", "inhibition": "11.3% (inactive)"}
{"smiles": "CN1CCC[C@H]1c1cccnc1", "inhibition": "0.862% (inactive)"}
{"smiles": "OC[C@H]1O[C@@H](n2cnc3cncnc32)[C@H](O)[C@@H]1O", "inhibition": "6.38% (inactive)"}
{"smiles": "CC(=O)N1CCN(c2ccc(OC[C@H]3CO[C@](Cn4ccnc4)(c4ccc(Cl)cc4Cl)O3)cc2)CC1", "inhibition": "74.8% (active)"}
{"smiles": "C[C@H](Cc1ccc(O)c(O)c1)[C@@H](C)Cc1ccc(O)c(O)c1", "inhibition": "-6.71% (inactive)"}
{"smiles": "NC(N)=NCCC[C@H](N)C(=O)O", "inhibition": "-8.92% (inactive)"}
{"smiles": "CCOC(=O)c1ncn2c1CN(C)C(=O)c1cc(F)ccc1-2", "inhibition": "1.79% (inactive)"}
{"smiles": "O=c1[nH]c(=O)c2nc3ccccc3nc2[nH]1", "inhibition": "-4.43% (inactive)"}
{"smiles": "FC(F)(F)c1ccccc1-n1ccnc1", "inhibition": "2.41% (inactive)"}
{"smiles": "c1ccc(C2CN3CCSC3=N2)cc1", "note": "(stereo not given)", "inhibition": "45.3% (inactive)"}
{"smiles": "CN(C)CCOC(=O)COc1ccc(Cl)cc1", "inhibition": "5.22% (inactive)"}
{"smiles": "O=C(O)[C@H]1NCCC[C@H]1C(=O)O", "inhibition": "-0.478% (inactive)"}
{"smiles": "CC(C)(C)c1onc(OCP(=O)(O)O)c1CC(N)C(=O)O", "note": "(stereo not given)", "inhibition": "9% (inactive)"}
{"smiles": "CC1=C(C(=O)O)N2C(=O)[C@@H](NC(=O)C(N)C3=CCC=CC3)[C@H]2SC1", "note": "(stereo not given in full)", "inhibition": "6.7% (inactive)"}
{"smiles": "NCCC(=O)NCCc1cnc[nH]1", "inhibition": "3.88% (inactive)"}
{"smiles": "COc1ccc(CCN(C)CCc2ccc(OC)c(OC)c2)cc1OC", "inhibition": "11.9% (inactive)"}
{"smiles": "CC12C(=O)OC(=O)C1(C)C1CCC2O1", "note": "(stereo not given)", "inhibition": "-3.97% (inactive)"}
{"smiles": "c1ccc2nc(C3=NCCN3)ccc2c1", "inhibition": "108% (active)"}
